Broadly, the inhibition is the relative decrease from the control value, in per cent.

A number with no mark means an inactive call. For some of these results: Potency and affinity values are given separately. Active and inactive are the calls of the source. Unless noted, the rule behind the calls is not given here.

We go through 20 molecules from PubChem BioAssay.

Assay [1] in a line: antimalarial activity against Dd2 strain (AID 2302;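 active = growth inhibition above 50% at the single 2 µM test dose, taken to imply half-maximal potency below 2 µM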;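 note: 0% = DMSO untreated growth and 100% = chloroquine plus artemisinin killed control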). The conditions noted are these: P. falciparum Dd2 in RBCs, LDH growth readout, 72 h; at 2 µM; stronger effect = higher value.
Assay [2] can be described thus: human hepatoma cell viability loss – ATP luminescence, cytotoxicity control for P. falciparum antimalarial project, primary screen (AID 2303;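 active = inhibition above 50%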;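 note: 0% = DMSO wells and 100% = digitonin-killed cells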). The conditions noted are these: HepG2 viability, 24-48 h, at 10 µM, stronger effect = higher value.
The target of assay [3] is L-lactate dehydrogenase (Plasmodium falciparum (isolate CDC / Honduras)) (UniProt Q27743). The experiment in a line: PfLDH activity inhibition – cell lysate, 3D7 strain, counter-screen for P. falciparum growth inhibition project (AID 2304).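 Note: 0% = vehicle and 100% = reference inhibitor.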 Particulars: P. falciparum 3D7 crude extract, LDH APAD/NBT absorbance; at 2 µM; stronger effect = higher value. A general note: Counterscreens check selectivity or assay interference.
Chain of L-lactate dehydrogenase (Plasmodium falciparum (isolate CDC / Honduras)) (Q27743 whole entry, looked up): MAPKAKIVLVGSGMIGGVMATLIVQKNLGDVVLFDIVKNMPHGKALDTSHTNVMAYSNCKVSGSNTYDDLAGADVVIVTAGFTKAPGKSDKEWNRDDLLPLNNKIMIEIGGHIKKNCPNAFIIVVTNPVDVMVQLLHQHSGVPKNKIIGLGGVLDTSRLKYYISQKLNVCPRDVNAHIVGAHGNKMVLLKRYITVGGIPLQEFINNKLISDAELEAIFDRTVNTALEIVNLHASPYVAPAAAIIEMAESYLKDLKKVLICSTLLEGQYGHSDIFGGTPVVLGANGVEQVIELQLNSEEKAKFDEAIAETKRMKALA

Assay [4] can be described thus: inhibition of 3D7 malaria parasite growth – strain 3D7 (AID 2306).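 Note: 0% = DMSO wells and 100% = chloroquine plus artemisinin control wells.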 The conditions noted are these: P. falciparum 3D7 erythrocytic growth, LDH absorbance, 72 h; at 2 µM; stronger effect = higher value.
Assay [5] addresses Calcium-dependent protein kinase 1 (Plasmodium falciparum (isolate 3D7)) (UniProt P62344). The experiment in a line: PfCDPK1 kinase inhibitors, biochemical, TCAMS library (AID 1159585; cut-off not given, nearly all actives have IC50 up to about 0.98 µM;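 note: inhibitors leave more ATP so luminescence rises with inhibition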). Particulars: recombinant PfCDPK1, Kinase-Glo ATP depletion luminescence. For orientation: Kinase-Glo reads ATP consumption through a luciferase reaction.
Assay [6] deals with Plasmodium falciparum protein kinase 6 (PK6, PF3D7_1337100) (UniProt Q8IDW1). The experiment in a line: PfPK6 kinase inhibitors, biochemical, TCAMS library (AID 1159586). Particulars: recombinant PfPK6, Kinase-Glo ATP depletion luminescence.
Chain of Plasmodium falciparum protein kinase 6 (PK6, PF3D7_1337100) (Q8IDW1 1-305): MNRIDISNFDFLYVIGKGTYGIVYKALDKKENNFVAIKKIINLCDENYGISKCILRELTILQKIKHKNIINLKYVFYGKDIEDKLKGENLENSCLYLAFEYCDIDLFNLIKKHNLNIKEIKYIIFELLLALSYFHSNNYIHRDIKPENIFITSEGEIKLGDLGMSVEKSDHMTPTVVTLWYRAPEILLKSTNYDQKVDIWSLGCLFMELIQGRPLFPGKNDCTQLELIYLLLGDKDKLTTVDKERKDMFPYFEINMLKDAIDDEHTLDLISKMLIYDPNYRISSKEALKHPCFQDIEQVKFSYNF
Assay [7] concerns the target Protein kinase 7 (PK7), Plasmodium falciparum 3D7 (PF3D7_0213400) (UniProt Q7YTF7). The experiment in a line: inhibition of Plasmodium PK7 catalytic activity – biochemical, TCAMS antimalarial set, Kinase-Glo luminescence (AID 1159587). Particulars: recombinant PfPK7, Kinase-Glo ATP depletion luminescence.
The target of assay [8] is Calcium-dependent protein kinase 4 (Plasmodium falciparum (isolate 3D7)) (UniProt Q8IBS5). The experiment in a line: PfCDPK4 kinase inhibitors, biochemical, TCAMS library (AID 1159588; cut-off not given, nearly all actives have IC50 up to about 0.91 µM). Particulars: recombinant PfCDPK4, Kinase-Glo ATP depletion luminescence.
Chain of Calcium-dependent protein kinase 4 (Plasmodium falciparum (isolate 3D7)) (Q8IBS5 whole entry, looked up): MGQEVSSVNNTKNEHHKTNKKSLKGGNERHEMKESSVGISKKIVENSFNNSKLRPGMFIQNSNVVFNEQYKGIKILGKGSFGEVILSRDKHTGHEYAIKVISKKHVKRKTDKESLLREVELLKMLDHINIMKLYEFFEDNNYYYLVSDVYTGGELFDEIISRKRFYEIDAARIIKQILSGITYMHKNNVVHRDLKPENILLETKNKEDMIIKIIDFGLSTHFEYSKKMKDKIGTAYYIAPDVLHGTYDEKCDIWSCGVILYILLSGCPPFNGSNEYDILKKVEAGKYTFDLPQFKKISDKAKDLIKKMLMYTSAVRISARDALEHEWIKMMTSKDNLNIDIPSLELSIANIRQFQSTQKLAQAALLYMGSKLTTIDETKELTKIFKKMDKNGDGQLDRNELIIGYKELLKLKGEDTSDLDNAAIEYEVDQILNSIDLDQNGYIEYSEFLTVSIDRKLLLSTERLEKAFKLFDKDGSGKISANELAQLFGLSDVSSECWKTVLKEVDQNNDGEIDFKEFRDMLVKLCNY

Chain of Protein kinase 7 (PK7), Plasmodium falciparum 3D7 (PF3D7_0213400) (Q7YTF7 1-343): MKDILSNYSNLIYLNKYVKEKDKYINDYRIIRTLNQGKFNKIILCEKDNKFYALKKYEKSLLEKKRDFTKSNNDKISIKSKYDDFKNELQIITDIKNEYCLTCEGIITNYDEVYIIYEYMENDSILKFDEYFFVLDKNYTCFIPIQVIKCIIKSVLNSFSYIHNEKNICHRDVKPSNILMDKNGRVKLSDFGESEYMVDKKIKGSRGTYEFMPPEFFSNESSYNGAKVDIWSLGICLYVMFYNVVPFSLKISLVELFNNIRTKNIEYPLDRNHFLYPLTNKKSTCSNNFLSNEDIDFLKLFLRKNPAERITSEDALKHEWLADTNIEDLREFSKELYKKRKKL
Chain of Calcium-dependent protein kinase 1 (Plasmodium falciparum (isolate 3D7)) (P62344 whole entry, looked up): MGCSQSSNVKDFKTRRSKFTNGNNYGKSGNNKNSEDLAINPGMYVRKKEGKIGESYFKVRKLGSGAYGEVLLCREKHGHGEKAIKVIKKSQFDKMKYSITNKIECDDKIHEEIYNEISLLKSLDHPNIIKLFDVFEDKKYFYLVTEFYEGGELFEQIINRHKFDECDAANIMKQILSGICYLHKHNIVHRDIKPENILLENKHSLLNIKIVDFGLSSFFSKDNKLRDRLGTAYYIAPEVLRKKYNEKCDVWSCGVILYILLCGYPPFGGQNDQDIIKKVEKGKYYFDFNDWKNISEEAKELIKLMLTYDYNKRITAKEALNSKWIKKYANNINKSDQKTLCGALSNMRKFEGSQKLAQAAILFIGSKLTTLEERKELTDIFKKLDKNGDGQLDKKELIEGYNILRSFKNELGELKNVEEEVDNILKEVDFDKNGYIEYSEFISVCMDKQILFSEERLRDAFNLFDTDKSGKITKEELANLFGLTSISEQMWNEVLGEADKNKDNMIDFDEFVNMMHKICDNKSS

Consider `COc1ccc2nccc(NC(=O)N3CCC(NCCOc4cc(F)cc(F)c4)CC3)c2n1`, for which the growth inhibition is 38% in assay [1] and 86% (active) in assay [4]. Moreover, the values for the inhibition in assay [2] and in assay [3] were 14% and -2%, respectively. In addition, the result in assay [5], in assay [6], in assay [7] and in assay [8] was inactive.
Turning to `FC(F)(F)Oc1ccc(-c2cnc3ccc(NCc4ccncc4)nn23)cc1`, the growth inhibition is 54% (active) in assay [1] and 97% (active) in assay [4]. Also, the values for the inhibition in assay [2] and in assay [3] were 19% and -3%, respectively. Moreover, the result in assay [5], in assay [6], in assay [7] and in assay [8] was inactive.
Consider `COc1ccc(-c2ccc([N+](=O)[O-])cc2C(=O)NCC(C)Oc2ccc(C(F)(F)F)cc2)cc1` (stereo not given), for which the growth inhibition was 81% (active) in assay [1] and 102% (active) in assay [4]. Besides, the inhibition was 6% in assay [2] and 5% in assay [3]. The result in assay [5], in assay [6], in assay [7] and in assay [8] was inactive.
Consider `O=C(Nc1cccc(CN2CCCN(Cc3ccc4c(c3)OCO4)CC2)c1)c1ccc2ccccc2c1`, for which the growth inhibition was 14% in assay [1] and 86% (active) in assay [4]. Besides, the figures for the inhibition in assay [2] and in assay [3] were 7% and -2%, respectively. In addition, the outcome in assay [5], in assay [6], in assay [7] and in assay [8] was inactive.
Take `CN(C(=O)C(C)(C)Oc1ccc(Cl)cc1)C1CCN(CCCCCNC(=O)/C=C/c2ccc(Cl)c(Cl)c2)CC1`: the growth inhibition in assay [1] was 26%; in assay [4], 96% (active). In addition, the inhibition in assay [2] was 86% (active); in assay [3] it was 0%. Besides, the result in assay [5], in assay [6], in assay [7] and in assay [8] was inactive.
`CC(CNC(=O)[C@H]1CNCCN1C(=O)CCCc1ccccc1)c1ccccc1` (stereo not given in full): the growth inhibition is 1% in assay [1] and 94% (active) in assay [4]. For the same molecule, the results for the inhibition in assay [2] and in assay [3] were 12% and 3%, respectively. The outcome in assay [5], in assay [6], in assay [7] and in assay [8] was inactive.
As for `O=C(/C=C/c1ccc(C(F)(F)F)cc1)NCCCCCN1CCCN(C(=O)Nc2cccc(Cl)c2)CC1`, the figures for the growth inhibition in assay [1] and in assay [4] were 3% and 92% (active), respectively. Further, the inhibition is 16% in assay [2] and 3% in assay [3]. Further, the outcome in assay [5], in assay [6], in assay [7] and in assay [8] was inactive.
As to `CCCCCNc1ccnc2cc(Cl)ccc12`, the figures for the growth inhibition in assay [1] and in assay [4] were 99% (active) and 97% (active), respectively. The inhibition in assay [2] is 12%; in assay [3], -2%. Further, the outcome in assay [5], in assay [6], in assay [7] and in assay [8] was inactive.
Regarding `O=C(NC1CCCc2ccccc21)[C@@H]1CCCN1C(=O)c1ccc(O)c(-c2ccc(Cl)c(Cl)c2)c1` (stereo not given in full), the growth inhibition in assay [1] and in assay [4] was 99% (active) each time. The inhibition in assay [2] was -6%; in assay [3], -2%. In addition, the result in assay [5], in assay [6], in assay [7] and in assay [8] was inactive.
As for `CCN1CCC(N(Cc2ccc(-c3ccc(C(F)(F)F)cc3)cc2)C(=O)Cn2c(SCc3ccc(F)cc3)nc(=O)c3c2CCC3)CC1`, the growth inhibition in assay [1] is 96% (active); in assay [4] it was 90% (active). Moreover, the values for the inhibition in assay [2] and in assay [3] were 46% and 2%, respectively. Also, the outcome in assay [5], in assay [6], in assay [7] and in assay [8] was inactive.
As for `Cc1cc(OCCCN2CCN(CCN3CCOCC3)CC2)ccc1NC(=O)COc1ccc(Cl)cc1C(=O)c1cc(Cl)cc(C#N)c1`, the growth inhibition in assay [1] is 78% (active); in assay [4], 99% (active). Moreover, the values for the inhibition in assay [2] and in assay [3] were 30% and -3%, respectively. The outcome in assay [5], in assay [6], in assay [7] and in assay [8] was inactive.
As to `COc1ccc(NC(=O)/C=C/c2ccccc2Cl)cc1OCCN1CCC(Cc2cc3ccccc3[nH]2)CC1`, the values for the growth inhibition in assay [1] and in assay [4] were 8% and 92% (active), respectively. Further, the results for the inhibition in assay [2] and in assay [3] were 56% (active) and 0%, respectively. For the same molecule, the outcome in assay [5], in assay [6], in assay [7] and in assay [8] was inactive.
On to `O=C(Cc1cc(F)cc(F)c1)NC1CCN(c2ccnc3cc(Cl)ccc23)C1` (stereo not given), for which the growth inhibition in assay [1] is 101% (active); in assay [4], 82% (active). Further, the figures for the inhibition in assay [2] and in assay [3] were 13% and 0%, respectively. Moreover, the outcome in assay [5], in assay [6], in assay [7] and in assay [8] was inactive.
On to `Cc1cccc2[nH]c(-c3ccc(-c4ccc(NC(=O)Nc5ccc(Cl)cc5)cc4)cc3)nc12`, for which the results for the growth inhibition in assay [1] and in assay [4] were 100% (active) and 101% (active), respectively. Moreover, the results for the inhibition in assay [2] and in assay [3] were 52% (active) and -5%, respectively. The outcome in assay [5], in assay [6], in assay [7] and in assay [8] was inactive.
In the case of `CCOC(=O)c1ccc(N2CCCCC2)c(NC(=O)C(Cl)(Cl)Cl)c1`, the growth inhibition was 97% (active) in assay [1] and 96% (active) in assay [4]. Further, the inhibition was 11% in assay [2] and 1% in assay [3]. The outcome in assay [5], in assay [6], in assay [7] and in assay [8] was inactive.
As to `Cc1cccc2[nH]c(-c3ccc(-c4cccc(NC(=O)c5cncn5C)c4)cc3)nc12`, the growth inhibition was 1% in assay [1] and 100% (active) in assay [4]. Further, the inhibition in assay [2] and in assay [3] was 2% each time. Besides, the outcome in assay [5], in assay [6], in assay [7] and in assay [8] was inactive.
Take `Cc1ccc(Cn2cnc3cc(C(=O)Nc4ccc(-c5cccc(CN(C)C)c5)cc4)ccc3c2=O)o1`: the values for the growth inhibition in assay [1] and in assay [4] were 39% and 99% (active), respectively. For the same molecule, the figures for the inhibition in assay [2] and in assay [3] were 22% and 4%, respectively. Moreover, the outcome in assay [5], in assay [6], in assay [7] and in assay [8] was inactive.
As for `c1cc(CNC2CCN(CC3CCCCC3)CC2)cc(-n2ccnc2)c1`, the growth inhibition in assay [1] was 97% (active); in assay [4] it was 102% (active). Also, the inhibition is 3% in assay [2] and 1% in assay [3]. In addition, the outcome in assay [5], in assay [6], in assay [7] and in assay [8] was inactive.
`CN(C)CCCn1cncc1-c1ccc2ncnc(Nc3ccc(OCc4ccccc4)cc3)c2c1`: the growth inhibition in assay [1] and in assay [4] was 101% (active) throughout. In addition, the results for the inhibition in assay [2] and in assay [3] were 37% and 2%, respectively. Also, the result in assay [5], in assay [6], in assay [7] and in assay [8] was inactive.
Turning to `CSc1ccc(NC(=O)Nc2cc(C)nc3ccccc23)cc1Br`, the growth inhibition in assay [1] was 66% (active); in assay [4], 101% (active). Besides, the values for the inhibition in assay [2] and in assay [3] were 7% and -6%, respectively. Moreover, the result in assay [5], in assay [6], in assay [7] and in assay [8] was inactive.
